NTMT1 inhibitor: inhibitors of human N-terminal methyltransferase NTMT1; Q9BV86; NTMT1 MTase-Glo SAH luminescence, purified enzyme; Potency, µM (top dose mostly 114 µM), without a hit: at the highest dose activity change, negative = inhibition, most hits filed as inhibitors; 59,000 compounds, 2.5% hits; AID 1645870;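 further: potency means the concentration at half of the fitted maximal effect; plate controls were DMSO vehicle for no effect and no enzyme for full effect; nearly all actives have a fitted effect of over 65% in size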
Target sequence (Q9BV86 whole entry, looked up): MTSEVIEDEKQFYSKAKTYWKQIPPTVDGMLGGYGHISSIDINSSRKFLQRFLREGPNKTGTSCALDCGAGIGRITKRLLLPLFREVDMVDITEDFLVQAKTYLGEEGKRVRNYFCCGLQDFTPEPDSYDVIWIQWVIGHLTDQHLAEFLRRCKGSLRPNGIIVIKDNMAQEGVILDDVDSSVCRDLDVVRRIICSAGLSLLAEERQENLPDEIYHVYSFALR
FH mod: Identification of activators of human fumarate hydratase by quantitative high-throughput screening | 54,000 compounds, 0.22% hits | Potency, µM (doses to about 79.9 µM), inactives show at the highest dose activity change, negative = inhibition, most hits filed as inhibitors | FH coupled MDH/diaphorase resazurin fluorescence, 15 min | Fumarate hydratase, mitochondrial (Homo sapiens), P07954; further: potency means the concentration at half of the fitted maximal effect; on the % scale 0 is the no-effect control and ±100 the full control effect; the screen sought activators but most active calls are inhibition curves; nearly all actives have a fitted effect of over 45% in size
DYRK1A inh-1: blocks recombinant human DYRK1A kinase activity. 100 compounds, 80% hits. shares compounds with NTMT1 inhibitor. Potency, µM (titrated, usually from 76.9 µM), for the others: at the highest dose activity change, negative = inhibition, usual class: inhibitors. AID 2705. recombinant DYRK1A, Kinase-Glo ATP depletion luminescence
CLK4 inh-1: CLK4 kinase inhibition, SAR round 2; shares compounds with NTMT1 inhibitor; recombinant Clk4, Kinase-Glo ATP luminescence, 4.5 h; Potency, µM (highest dose often 76.9 µM), inactives show at the highest dose activity, negative = inhibition, actives largely listed as inhibitors; 90 compounds, 90% hits
CLK4 inh-2: CLK4 kinase inhibition, SAR round 2; shares compounds with NTMT1 inhibitor; Reaction Biology kinase assay, 10 uM ATP; Potency, µM, actives largely listed as inhibitors; 65 compounds, 100% hits; AID 504421; calls by dose curve
DYRK1A inh-2: inhibitors of human DYRK1A kinase | shares compounds with NTMT1 inhibitor | 65 compounds, 90% hits | Potency, µM, actives largely listed as inhibitors | Reaction Biology kinase assay, 10 uM ATP;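 active means compounds that showed inhibition of Dyrk1a and received a fitted potency; inactive means compounds that showed no inhibition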
CLK2 inh: inhibitors of human CLK2 kinase; Reaction Biology kinase assay, 10 uM ATP; Potency, µM, hits mostly inhibitors; 65 compounds, 90% hits; shares compounds with NTMT1 inhibitor; AID 504427;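 active means compound that inhibits Clk2 kinase in the dose series, with an IC50 potency reported; inactive means no inhibition seen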
CLK3 inh: blocks human CLK3 kinase activity | Potency, µM, usual class: inhibitors | recombinant CLK3 kinase assay, 10 uM ATP | 65 compounds, 40% hits | shares compounds with NTMT1 inhibitor;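 active means compounds that inhibited Clk3 enough in the ten-dose series to give a half-maximal potency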
DYRK1B RBC: inhibitors of human Dyrk1b kinase; Potency, µM, usual class: inhibitors; 65 compounds, 80% hits; shares compounds with NTMT1 inhibitor; Recombinant Dyrk1b kinase assay, 10 uM ATP; AID 504429;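 active means compounds whose dose response shows an inhibitor phenotype against the kinase Dyrk1b; inactive means compounds showing no inhibitor phenotype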
CLK1 RBC: blocks human CLK1 kinase activity; Potency, µM, actives largely listed as inhibitors; AID 504430; shares compounds with NTMT1 inhibitor; 65 compounds, 90% hits; recombinant Clk1 kinase assay, 10 uM ATP;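 active means compounds that block the splicing kinase Clk1 enough to give a fitted half-inhibition concentration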
USP2a K63: USP2a inhibition confirmed on K63 diubiquitin; shares compounds with NTMT1 inhibitor; USP2 cleavage of DiUb K63-3IQF, fluorescence kinetic; Potency, µM (doses to about 57.5 µM), without a hit: at the highest dose activity change, negative = inhibition, most hits filed as inhibitors; 30 compounds, 80% hits; AID 652172
Casp6 inh: caspase-6 inhibition, USP2a inhibitor counterscreen; shares compounds with NTMT1 inhibitor; Caspase 6 enzyme, Caspase-Glo 6 luminescence; activity change, negative = inhibition, % at 46.1 µM; 30 tested, under 10 active; AID 652277
NNMT counter: human NNMT inhibition, NTMT1 counter-screen | Potency, µM (top dose mostly 57.1 µM), for inactives: at the top dose activity, negative = inhibition, usual class: inhibitors | shares compounds with NTMT1 inhibitor | NNMT MTase-Glo luminescence, SAH detection | 120 compounds, 10% hits | AID 1645878
Target sequence (P40261 whole entry, looked up): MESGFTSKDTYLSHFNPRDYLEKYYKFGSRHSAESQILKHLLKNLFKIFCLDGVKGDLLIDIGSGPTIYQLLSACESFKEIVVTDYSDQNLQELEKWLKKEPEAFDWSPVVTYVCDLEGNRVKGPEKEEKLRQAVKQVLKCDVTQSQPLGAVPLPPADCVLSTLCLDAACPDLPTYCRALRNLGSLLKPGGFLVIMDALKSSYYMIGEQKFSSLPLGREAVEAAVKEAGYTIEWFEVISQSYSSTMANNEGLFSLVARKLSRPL
Active calls of the source: *; i = inactive; u = inconclusive; x = no result shown; [ ] = another dose, or the depositor's remark. Only a selection was taken, and hits are over-represented in it overall. Unless noted, the call rests on the fitted dose curve; in most records, active means well fitted curve in the direction sought with a large enough effect; inconclusive means small, poorly fitted or top-dose-only effect, or another doubt; inactive means no such curve, though single readings can be large; an effect the other way counts as inactive or inconclusive.

SMILES | NTMT1 inhibitor | FH mod | NNMT counter | others
O=C(Nc1ccc(S(=O)(=O)Nc2nccs2)cc1)c1ccnc(-c2ccccc2)c1 | -2% | x | x
O=C(Nc1ccc(S(=O)(=O)Nc2nccs2)cc1)c1ccc2ccccc2c1 | u | x | x | USP2a K63=3.9µM*;Casp6 inh=-26
Nc1ncnc2c1nc(N)n2[C@@H]1O[C@H](CO)[C@@H](O)[C@H]1O | 125%[57.5 µM] | -1% | 19%
Cc1ccc(NC(=O)c2ccc(-c3nc4ccccc4[nH]3)cc2)cc1Br | -4% | x | x
c1csc(CNc2ncnc3cc(-c4ccc5c(c4)OCO5)ccc23)c1 | -27% | x | x
C/C=C/C=C/C=C/C(=O)O[C@@H]1C=C2COC(=O)[C@]2(O)[C@@]2(C)CCCC(C)(C)[C@H]12 | -15%[29.8 µM] | -11%[53.3 µM] | -12%[28.6 µM]
CN(CC1CCCCC1)c1ncnc2ccc(-c3ccc4c(c3)OCO4)cc12 | x | x | x | CLK4 inh-1=0.058µM*
Cn1c(=O)c2c(nc(CN3CCN(C(=O)C4CC4)CC3)n2Cc2ccccc2Cl)n(C)c1=O | 16% | x | x
CCCCc1ccc(-c2ccc(=O)n(CC(=O)NCCc3ccccc3)n2)cc1 | 5% | x | x
C[C@@H](Oc1cc(-n2cnc3ccc(OC4CCN(C)CC4)cc32)sc1C(N)=O)c1ccccc1C(F)(F)F | 2.2µM* | -11% | u
Clc1ccccc1-c1nc(NCc2ccc(-c3cccnc3)cc2)c2ccccc2n1 | 20% | x | x
CCC(CC)C(=O)OC12C(OC(=O)C(C)C)C(C)C3(O)C(C=C(CO)CC4(O)C(=O)C(C)=CC43)C1C2(C)C (centres undefined) | -4%[29.8 µM] | -6%[53.3 µM] | x
COc1cccc(-c2ccc3ncnc(NCc4cccs4)c3c2)c1 | -20% | x | x | DYRK1A inh-1=7.3µM*
CC(C)(C)C(=O)N1CCN(c2cccc(Nc3nn4c(=O)c5ccccc5nc4s3)c2)CC1 | 5% | x | x
c1nc(NCC2CCCCC2)c2cc(-c3ccc4c(c3)OCO4)ccc2n1 | u | x | x | CLK4 inh-1=0.073µM*;CLK4 inh-2=0.15*;DYRK1A inh-2=0.19µM*;CLK2 inh=0.86µM*;CLK3 inh=5.3µM*;DYRK1B RBC=1.1µM*;CLK1 RBC=0.51µM*
c1coc(CNc2ncnc3ccc(-c4ccc5c(c4)OCO5)cc23)c1 | x | x | x | CLK4 inh-1=0.037µM*;CLK4 inh-2=0.079*;DYRK1A inh-2=0.084µM*;CLK2 inh=0.3µM*;CLK3 inh=2.6µM*;DYRK1B RBC=0.53µM*;CLK1 RBC=0.19µM*
Nc1nc(OC(c2ccc(-c3cccc(F)c3)cc2)C(F)(F)F)cc(-c2ccc(C[C@@H](N)C(=O)O)cc2)n1 (some centres undefined) | 5% | x | x
CCOc1cc2ncc(C#N)c(Nc3ccc(OCc4ccccn4)c(Cl)c3)c2cc1NC(=O)/C=C/CN(C)C | u | 2%[53.3 µM] | x
COc1cc2ncnc(Nc3ccc(F)c(Cl)c3)c2cc1NC(=O)/C=C/CN1CCCCC1 | 8.9µM* | 0% | u
Cn1ccc2cc(-c3ccc4ncnc(NCc5cccs5)c4c3)ccc21 | -6%[57.5 µM] | x | x | DYRK1A inh-1=u

Screens as filed in PubChem BioAssay.
